Test [1] can be described thus: P-glycoprotein substrates identified in KB-3-1 adenocarcinoma cell line, qHTS therapeutic library screen (AID 1346986). Further: nearly all actives have a fitted effect of over 60% in size. To be noted: KB-3-1 parental cells viability, CellTiter-Glo, 72 h; series mostly up to 44.5 µM. In outline: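 Dose-response cytotoxicity, KB-3-1 vs P-gp-high KB-8-5-11, no colchicine in assay medium. Read: CellTiter-Glo at 72 h.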
In general terms: Quantitative high-throughput screening tests each substance at several concentrations.

Test [2] in a line: P-glycoprotein substrates identified in KB-8-5-11 adenocarcinoma cell line, qHTS therapeutic library screen (AID 1346987). Further: nearly all actives have a fitted effect of over 65% in size. Further: potency means the concentration at half of the fitted maximal effect. The following applies: KB-8-5-11 (P-gp overexpressing) viability, CellTiter-Glo, 72 h; series mostly up to 44.5 µM. In outline:
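Human cervical adenocarcinoma KB-8-5-11 cells, selected in colchicine to over-express P-gp and assayed without it, were exposed for 72 h to titrated compounds. An ATP-based luminescent viability signal gave AC50.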

This passage reports Potency, outcome and activity change, negative = cytotoxicity results from PubChem BioAssay (NCATS).

Results filed as inconclusive are left out. Where a call stands in place of a potency, no number is given. Unmarked numbers belong to inactive results. The source made the active and inactive calls. The call rests on the fitted dose curve; in most records, active means well fitted curve in the direction sought with a large enough effect; inconclusive means small, poorly fitted or top-dose-only effect, or another doubt; inactive means no such curve, though single readings can be large; an effect the other way counts as inactive or inconclusive.

As for `C[C@]12CC[C@@H]3c4ccc(O[C@@H]5O[C@H](C(=O)O)[C@@H](O)[C@H](O)[C@H]5O)cc4CC[C@H]3[C@@H]1CCC2=O`, the Potency result in test [1] and in test [2] was “inactive” in each case.
Regarding `CC(C)c1nc(N(C)S(C)(=O)=O)nc(-c2ccc(F)cc2)c1/C=C/[C@@H](O)C[C@@H](O)CC(=O)O`, the Potency result in test [1] and in test [2] was “inactive” each time.
Consider `CCC(C)(O)C(O)C(=O)OCc1ccc(O[C@@H]2O[C@H](CO)[C@@H](O)[C@H](O)[C@H]2O)cc1` (some centres not stated), for which the Potency result in test [1] and in test [2] was “inactive” each time.
Turning to `COc1cc([C@H]2OC[C@]3(OC(C)=O)[C@@H](c4ccc(O[C@@H]5O[C@H](CO)[C@@H](O)[C@H](O)[C@H]5O)c(OC)c4)OC[C@H]23)ccc1O`, the Potency entry in test [1] and in test [2] was “inactive” throughout.
Take `CC(C)[C@@H](C)/C=C/[C@@H](C)[C@H]1CC[C@H]2C3=CC=C4C[C@@H](O)CC[C@]4(C)[C@H]3CC[C@]12C`: the Potency entry in test [1] and in test [2] was “inactive” throughout.
As to `CC1=CC(=O)CC(C)(CO[C@@H]2O[C@H](CO)[C@@H](O)[C@H](O)[C@H]2O)C1(O)/C=C/C(C)=C/C(=O)O` (some centres not stated), the Potency result in test [1] and in test [2] was “inactive” throughout.
Consider `Cc1cc(O)c(C(C)C)cc1O[C@@H]1O[C@H](CO)[C@@H](O)[C@H](O)[C@H]1O`, for which the Potency result in test [1] and in test [2] was “inactive” each time.
`CC1(C)CCC2(C(=O)OC3OC(COC4OC(CO)C(O)C(O)C4O)C(O)C(O)C3O)CCC3(C)C(=CCC4C5(C)CCC(O)C(C)(C(=O)O)C5CCC43C)C2C1O` (configuration not stated): the outcome in test [1] and in test [2] was “inactive [at 9.29 µM]” throughout.
Regarding `O=c1c2cccnc2n(-c2cccc([N+](=O)[O-])c2)c(=O)n1Cc1ccncc1`, the Potency result in test [1] and in test [2] was “inactive” throughout.
`CC12CCC3C(C)(C)C(O)CCC3(C)C1Cc1c(oc(C(=O)O)cc1=O)O2` (configuration not stated): the Potency entry in test [1] and in test [2] was “inactive” each time.
In the case of `CCC1CC2C(C)=CC3CCCCC3C2(C)C2(OC(=O)C(C)(O)OC2=O)O1` (configuration not stated), the Potency entry in test [1] and in test [2] was “inactive” in each case.
For `Cc1cc(C)c(S(=O)(=O)N(Cc2ccc(-c3cccc(S(C)(=O)=O)c3)cc2)Cc2ccc(C(F)(F)F)o2)c(C)c1`, in test [2], the Potency entry was “inactive”.
The same measure, in the same setting: in the case of `CC1(O)CCC2C(C(=O)O)=COC(OC3OC(CO)C(O)C(O)C3OC(=O)/C=C/c3ccc(O)cc3)C21` (configuration not stated) it was “inactive”.
Still for that read-out and setting: in the case of `CC1CCCC2OC2C(=O)c2c(O)cc(O)cc2CC(=O)O1` (configuration not stated) it was “inactive”.
For `C[C@@H]1O[C@@H](O[C@H]2[C@H](O[C@H]3CO[C@@H](O[C@H]4CC[C@@]5(C)C(CC[C@]6(C)C5CC[C@]57OC[C@@]8(CC[C@](C)(CO)CC85)[C@H](O)C[C@]76C)C4(C)C)[C@H](O[C@@H]4O[C@H](CO)[C@@H](O)[C@H](O)[C@H]4O)[C@H]3O)O[C@H](CO)[C@@H](O)[C@@H]2O)[C@H](O)[C@H](O)[C@H]1O` (some centres not stated), in test [2], the activity change, negative = cytotoxicity is 8.31% [at 9.29 µM].
In the case of `CC(C)C(=O)O[C@@H]1[C@@H](O)[C@@H](O[C@H]2O[C@H](CO)[C@@H](O)[C@H](O)[C@H]2O)O[C@H](CO)[C@H]1O`, the Potency result in test [2] was “inactive”.
For `C=C(C(=O)O)[C@@H]1CC=C2CCC[C@H](C)[C@@]2(C)C1`, in test [2], the Potency entry is “inactive”.
Turning to `CC1CCC2(C(=O)OC3OC(COC4OC(CO)C(O)C(O)C4O)C(O)C(O)C3O)CCC3(C)C(=CCC4C5(C)CCC(O)C(C)(C(=O)O)C5CCC43C)C2C1(C)O` (configuration not stated), the activity change, negative = cytotoxicity in test [2] was 1.52% [at 9.29 µM].
On to `CC1(C)CCCC2(C)C1C(O)C=C(CO)C2(O)C(=O)O` (configuration not stated), for which, in test [2], the Potency result was “inactive”.
Turning to `OCc1ccccc1O[C@@H]1O[C@H](CO)[C@@H](O)[C@H](O)[C@H]1O`, in test [2], the Potency result was “inactive”.
Still for that read-out and setting: under `CC(C)CNC(=O)/C=C/CCCCc1ccc2c(c1)OCO2` stands “inactive”.
Same read-out and setting: in the case of `COC1CCCC/C(C)=C/C2C=C(C)C(C)C3C(CC(C)C)NC(=O)C23C(=O)C1` (configuration not stated) it was “inactive”.
On to `C[C@]12CCC[C@](C)(C(=O)O)C1CCC13C=C(CO)C(CCC12)C3` (some centres not stated), for which the Potency result in test [2] is “inactive”.
For the compound `COc1cc(/C=C/C(=O)OC2CC(OC(C)=O)C(OC(C)=O)C3C2CCC2C(=O)OC(c4ccoc4)CC23C)ccc1O[C@@H]1O[C@H](CO)[C@@H](O)[C@H](O)[C@H]1O` (some centres not stated), the Potency entry in test [2] is “inactive”.
The same measure, in the same setting: in the case of `CC1CCC2(C)C(CC(O)C(O)C23CO3)C1(C)CCC1=CC(=O)OC1O` (configuration not stated) it was “inactive”; in that of `C(#Cc1cccc(CN2CCOCC2)c1)CCN1CCCCC1`, “inactive”.
On the same count and under the same terms, under `C=C1CC2C3(C)C(OC(C)=O)CC(=O)OC(C)(C)C3C(O)C(OC(C)=O)C2(C)C2C(=O)OC(C)C(=O)C12C` (configuration not stated) stands “inactive”; under `CCc1nc(C(N)=O)c(Nc2ccc(N3CCC(N4CCN(C)CC4)CC3)c(OC)c2)nc1NC1CCOCC1`, 5.7 µM (active); under `Cc1nn(C)c(COc2ccc(N3CCN(S(=O)(=O)N(C)C)CC3)cc2)c1-c1cccc2c(CCCOc3cccc4ccccc34)c(C(=O)O)n(CCN3CCOCC3)c12`, “inactive”.
The same measure, in the same setting: in the case of `CCOC(=O)N1CCC(NCCNC(=O)c2ccccc2C)CC1` it was “inactive”; in that of `N[C@@H](CC(=O)N1CCn2c(nnc2C(F)(F)F)C1)Cc1[nH]nc2c(F)c(F)ccc12`, “inactive”.
With `C[C@@H]1O[C@@H](O[C@H]2[C@H](O[C@H]3[C@H](O[C@H]4CC[C@@]5(C=O)C(CC[C@]6(C)C5CC=C5C7CC(C)(C)C[C@@H](O)[C@]7(C)CC[C@]56C)C4(C)C)O[C@H](C(=O)O)[C@@H](O)[C@@H]3O)OC[C@@H](O)[C@@H]2O)[C@H](O)[C@H](O)[C@H]1O` (some centres not stated), the activity change, negative = cytotoxicity in test [2] was 5.8% [at 9.29 µM].
`C=C[C@](C)(CC/C=C(\C)C(=O)O)O[C@@H]1OC[C@H](O)[C@H](O)[C@H]1O`: in test [2], the Potency result was “inactive”.
The same measure, in the same setting: in the case of `CC/C=C\C[C@H]1C(=O)C=C[C@@H]1CCCCCCCC(=O)O` it was “inactive”; in that of `O=C1NC(Cc2ccc(O)cc2)C(=O)N2CCCC12` (configuration not stated), “inactive”.
Same read-out and setting: under `CC(C)=CCC/C(C)=C/CC/C(C)=C/CC[C@]1(C)CCc2cc(O)cc(C)c2O1` stands “inactive”.
With `C=C[C@@]1(C)CC(=O)C2[C@](C)(O1)[C@@H](OC(C)=O)[C@@H](O)[C@H]1C(C)(C)CCC[C@]21C` (some centres not stated), in test [2], the activity change, negative = cytotoxicity was 9.24% [at 9.29 µM].
On to `O=C(/C=C/c1ccc(O)cc1)OC[C@H]1O[C@@H](OC(=O)/C=C/c2ccccc2)[C@H](O)[C@@H](O)[C@@H]1O`, for which the Potency entry in test [2] is “inactive”.
On the same count and under the same terms, in the case of `CC1CCC2C(C)(C)C(O)CCC2(C)C12Cc1c(O)cc3c(c1O2)CN=C3N` (configuration not stated) it was “inactive”.
Still for that read-out and setting: under `O=C1[C@H](O[C@@H]2O[C@H](CO)[C@@H](O)[C@H](O)[C@H]2O)Oc2ccccc2N1O` stands “inactive”; under `CC(C)C(C#N)O[C@@H]1O[C@H](CO[C@@H]2OC[C@](O)(CO)[C@H]2O)[C@@H](O)[C@H](O)[C@H]1O` (some centres not stated), “inactive”.
The same measure, in the same setting: under `O=C1CC(c2ccc([N+](=O)[O-])cc2)=NN1c1ccccc1` stands “inactive”.
Take `CC(C)(O)c1ccc2c(c1)C(O)CC1C(C)(C(=O)O)CCCC21C` (configuration not stated): the Potency entry in test [2] was “inactive”.
On to `CC(=O)c1c(O)cc2c(c1C)C(=O)CC(O)C2` (configuration not stated), for which the Potency entry in test [2] was “inactive”.
Same read-out and setting: in the case of `CCOC(=O)c1ccc(N(C)c2csc(-c3ccccc3)n2)cc1` it was “inactive”.
For the compound `COc1cc2c(cc1O)C1(Cc3ccc4c(c3C1=O)OCO4)N(C)CC2` (configuration not stated), the Potency result in test [2] was “inactive”.
Turning to `C1CCN2CC3C[C@@H](CN4CCCC[C@@H]34)[C@H]2C1`, the Potency entry in test [2] was “inactive”.
In the case of `O=C(/C=C/c1ccc(O)cc1)OC[C@]12O[C@H]1[C@@H](O)[C@@H]1C=CO[C@@H](O[C@@H]3O[C@H](CO)[C@@H](O)[C@H](O)[C@H]3O)[C@@H]12`, in test [2], the Potency result is “inactive”.
On the same count and under the same terms, under `CC[C@H](C)/C=C(C)/C=C/C(=O)Cc1cc(O)c(C)c(O)c1C=O` stands “inactive”; under `COc1ccccc1-n1c(SCC(=O)Nc2nc3ccc(C)cc3s2)nc2c(c1=O)SCC2`, “inactive”; under `O=C(O[C@H]1[C@@H]2C=CO[C@@H](O[C@@H]3O[C@H](CO)[C@@H](O)[C@H](O)[C@H]3O)[C@@H]2[C@@]2(CO)O[C@@H]12)c1ccc(O)cc1`, “inactive”.
